In the antibiotic and cytotoxicity screens of Wong et al. (2023):
In all, about 39,000 compounds went through this assay and about 3,300 (8.5%) were called active. Many of the other results were omitted from the sample, so actives are more common in it than they were.

Tested on: HepG2
Assay: cytotoxicity call (relative viability < 0.9)
Conditions: 10 µM

Compound	cytotoxicity call
COc1ccc(NC(=O)N(C)C[C@H]2Oc3ccc(NC(=O)Nc4ccc(C(F)(F)F)cc4)cc3CC(=O)N([C@@H](C)CO)C[C@@H]2C)cc1	inactive
CC(COc1ccccc1)N(CCCl)Cc1ccccc1.Cl (stereo not drawn)	inactive
C[C@@H]1CN([C@H](C)CO)S(=O)(=O)c2ccc(-c3cccc(C#N)c3)cc2O[C@H]1CN(C)C(=O)c1cccnc1	inactive
C[C@H]1CN([C@@H](C)CO)C(=O)c2cc(NC(=O)CCC(F)(F)F)ccc2O[C@@H]1CN(C)Cc1ccc(-c2ccccc2)cc1	active
C[C@@H]1CN([C@H](C)CO)C(=O)c2cc(NS(=O)(=O)c3ccccc3)ccc2O[C@H]1CN(C)S(C)(=O)=O	active
C[C@H](CO)N1C[C@H](C)[C@@H](CN(C)Cc2ccc(C(F)(F)F)cc2)Oc2ccc(NC(=O)Cc3cn(C)c4ccccc34)cc2CC1=O	inactive
COC(=O)[C@H]1CCCNC1=O	inactive
O=C1N[C@H](Cc2c[nH]c3ccccc23)COC(=O)[C@@H](Cc2ccc(F)cc2)CCC=CC[C@@H]1CC(=O)N(CCO)Cc1ccccc1	inactive
C[C@H]1CN([C@@H](C)CO)C(=O)Cc2cc(NC(=O)Nc3ccc(C(F)(F)F)cc3)ccc2O[C@H]1CN(C)Cc1ccc(Cl)c(Cl)c1	active
CON=C(C(=O)NC1C(=O)N2C(C(=O)[O-])=C(COC(N)=O)CSC12)c1ccco1.[Na+] (stereo not drawn)	inactive
O=C(CN1CCOCC1)N[C@H]1CC[C@@H](CCn2cc(C3CC3)nn2)O[C@H]1CO	active
OC[C@H]1O[C@@H](O[C@@H]2[C@@H](O)[C@H](O)[C@H](O[C@@H]3[C@@H](O)[C@H](O)[C@H](O)O[C@@H]3CO)O[C@@H]2CO)[C@@H](O)[C@@H](O)[C@@H]1O	inactive
CCC(=O)Nc1ccc2ccccc2c1	inactive
COc1ccc(CN(C)C[C@H]2OCCCC[C@@H](C)Oc3ccc(NS(=O)(=O)c4cccs4)cc3C(=O)N([C@H](C)CO)C[C@@H]2C)cc1	inactive
COc1ccc(NC(=O)Nc2ccc3c(c2)CC(=O)N([C@H](C)CO)C[C@H](C)[C@H](CN(C)Cc2ccc(-c4ccccc4)cc2)O3)cc1	active
CO[C@H](CN(C)C(=O)C1CCOCC1)[C@@H](C)CN(C(=O)Nc1ccc(C(F)(F)F)cc1)[C@H](C)CO	inactive
C[C@@H]1CN([C@H](C)CO)C(=O)c2cc(NC(=O)C3CCCCC3)ccc2O[C@@H]1CN(C)Cc1ccc(-c2ccccc2)cc1	active
O=c1cn[nH]c(NC2CCCC2)n1	inactive
COc1ccc(-c2cc(=O)c3c(O)cc(OC)c(OC)c3o2)c(OC)c1	inactive
C[C@H]1CCCCO[C@H](CN(C)C(=O)Nc2ccc3c(c2)OCO3)[C@@H](C)CN([C@@H](C)CO)C(=O)c2cc(NS(=O)(=O)c3cccs3)ccc2O1	inactive
C[C@@H]1CN([C@@H](C)CO)C(=O)c2cc(NS(=O)(=O)c3ccccc3)ccc2O[C@H]1CN(C)Cc1ccc(-c2ccccc2)cc1	active
C[C@H](CO)N1C[C@H](C)[C@@H](CN(C)Cc2ccc3c(c2)OCO3)OCCCC[C@H](C)Oc2ccc(NC(=O)Nc3ccc(C(F)(F)F)cc3)cc2C1=O	active

Compound	cytotoxicity call
Cc1ccc(S(=O)(=O)N2C[C@H](O)COC[C@H]3O[C@H](CC(=O)NCCCN(C)C)CC[C@@H]32)cc1	inactive
C[C@H]1CCCCO[C@@H](CN(C)C(=O)Nc2ccc(C(F)(F)F)cc2)[C@@H](C)CN([C@@H](C)CO)C(=O)c2cc(NC(=O)Nc3ccc(F)cc3)ccc2O1	inactive
C[C@@H]1CN([C@@H](C)CO)C(=O)c2cc(NS(=O)(=O)c3ccc(F)cc3)ccc2O[C@@H](C)CCCCO[C@H]1CN(C)CC1CCCCC1	inactive
O=C(C[C@@H]1CC[C@H]2[C@@H](COC[C@@H](O)CN2C(=O)c2ccc(F)cc2)O1)NCCCN1CCOCC1	inactive
COc1ccc(S(=O)(=O)N[C@@H]2CC[C@@H](CC(=O)N3CCC(Cc4ccccc4)CC3)O[C@@H]2CO)cc1	inactive
Cc1ccccc1-c1ccc2c(c1)O[C@@H](CN(C)C(=O)Nc1ccc(C(F)(F)F)cc1)[C@H](C)CN([C@H](C)CO)S2(=O)=O	inactive
CC(=O)N1CC(=O)N(c2cnn(C)c2)C[C@]12CCN(C(=O)c1cnc(C)cn1)C2	inactive
C[C@@H]1CN([C@H](C)CO)C(=O)Cc2cc(NC(=O)c3ccncc3)ccc2O[C@@H]1CN(C)C(=O)NC1CCCCC1	inactive
COc1ccc(CN(C)C[C@@H]2OCCCC[C@H](C)Oc3ccc(NC(=O)Nc4cccc5ccccc45)cc3C(=O)N([C@H](C)CO)C[C@H]2C)cc1	active
C[C@@H]1CN([C@@H](C)CO)C(=O)Cc2cc(NC(=O)Nc3ccc(C(F)(F)F)cc3)ccc2O[C@@H]1CN(C)Cc1ccc(Cl)c(Cl)c1	active
C[C@]1(CC(=O)O)C(=O)N=C2C=CC=CN21	inactive
CC(=O)O[C@@H]1[C@@H](O[C@@H]2O[C@H](CO)[C@@H](O)[C@H](O)[C@H]2O)[C@@H](O)[C@H](OC[C@H]2O[C@@H](Oc3c(-c4ccc(O)c(O)c4)oc4cc(O)cc(O)c4c3=O)[C@H](O)[C@@H](O)[C@H]2O)O[C@H]1C	active
O=C(O)CC(CC(=O)O)C(=O)O	inactive
COc1ccc([Si](C)(C)[C@@H]2[C@@H](CCn3cc([C@H](O)c4ccccc4)nn3)O[C@]3(C(=O)N(Cc4ccc(N5C(=O)c6cccc7cccc5c67)cc4)c4ccccc43)[C@H]2C)cc1	active
C[C@@H]1CCCCO[C@H](CN(C)Cc2ccc(Cl)c(Cl)c2)[C@@H](C)CN([C@@H](C)CO)C(=O)c2cc(NC(=O)CCC(F)(F)F)ccc2O1	inactive
c1ccc(-c2n[nH]c3c2CCC3)cc1	inactive
Cc1noc(C)c1NC(=O)Nc1ccc2c(c1)C(=O)N([C@@H](C)CO)C[C@H](C)[C@@H](CN(C)Cc1ccc(Cl)c(Cl)c1)OCCCC[C@H](C)O2	inactive
C[C@H]1CN([C@@H](C)CO)C(=O)c2cc(NS(=O)(=O)c3ccccc3)ccc2O[C@@H]1CN(C)Cc1ccc(Oc2ccccc2)cc1	inactive
C[C@@H]1CCCCO[C@@H](CN(C)CC2CCCCC2)[C@@H](C)CN([C@H](C)CO)C(=O)c2cc(NC(=O)CCCCCC(=O)Nc3ccccc3N)ccc2O1	inactive
O=C(O)c1ccccn1	inactive
CC(C)(C)c1nc[nH]c1/C=c1\[nH]c(=O)/c(=C/c2ccccc2)[nH]c1=O	inactive
C[C@@H]1CCCCO[C@@H](CN(C)C(=O)Cc2ccccc2)[C@@H](C)CN([C@@H](C)CO)C(=O)c2cc(NC(=O)NC3CCCCC3)ccc2O1	inactive

Compound	cytotoxicity call
NNc1ccc2[nH]c(=O)[nH]c2c1	inactive
COc1ccc(C#Cc2ccc3c(c2)[C@]2(C(=O)N3)[C@H](C(N)=O)[C@H]3C(=O)O[C@H](c4ccccc4)[C@H](c4ccccc4)N3[C@@H]2c2ccccc2OCCO)cc1	active
Cc1ccc(S(=O)(=O)N2C[C@@H](O)COC[C@@H]3O[C@H](CC(=O)NCc4ccc(Cl)c(Cl)c4)CC[C@H]32)cc1	inactive
C[C@@H]1CCCCO[C@H](CN(C)C(=O)Cc2ccccc2)[C@H](C)CN([C@H](C)CO)C(=O)c2cc(NC(=O)Nc3ccc(F)cc3)ccc2O1	inactive
C[C@@H]1CCCCO[C@@H](CN(C)S(=O)(=O)c2cn(C)cn2)[C@@H](C)CN([C@H](C)CO)C(=O)c2cc(NC(=O)c3ccncc3)ccc2O1	inactive
COc1ccc([Si](C)(C)[C@H]2[C@H](CC(=O)N(CCO)Cc3ccccc3)O[C@@]3(C(=O)N(Cc4ccc(N5CCC5=O)cc4)c4ccccc43)[C@@H]2C)cc1	inactive
C[C@@H]1CCCCO[C@@H](CN(C)C(=O)NC2CCCCC2)[C@@H](C)CN([C@@H](C)CO)C(=O)c2cc(NC(=O)Nc3ccc(F)cc3)ccc2O1	inactive
COCC#Cc1ccc2c(c1)O[C@@H](CN(C)S(=O)(=O)c1cccc(OC)c1)[C@H](C)CN([C@@H](C)CO)S2(=O)=O	inactive
C[C@H]1CN([C@@H](C)CO)C(=O)Cc2cc(NC(=O)Nc3ccc(F)cc3)ccc2O[C@@H]1CN(C)Cc1ccc(C(F)(F)F)cc1	inactive
C=CCC[C@@H](Cc1ccc(F)cc1)C(=O)OC[C@@H](Cc1c[nH]c2ccccc12)NC(=O)[C@@H](CC=C)CC(=O)N[C@@H](CO)Cc1ccccc1	inactive
COCC(=O)Nc1ccc2c(c1)OC[C@H](C)N(C(=O)Cc1ccccn1)C[C@H](C)[C@@H](OC)CN(C)C2=O	inactive
C[C@H]1CN([C@@H](C)CO)C(=O)Cc2cc(NS(=O)(=O)c3ccccc3)ccc2O[C@@H]1CN(C)Cc1ccc(-c2ccccc2)cc1	inactive
C[C@@H]1CCCCO[C@H](CN(C)Cc2ccncc2)[C@@H](C)CN([C@H](C)CO)C(=O)c2cc(NC(=O)Nc3ccc4c(c3)OCO4)ccc2O1	inactive
O=C1/C(=C/c2cn(-c3ccccc3)nc2-c2ccc(OCc3ccc(Cl)cc3)cc2)SC(=S)N1CCS(=O)(=O)O	inactive
COc1ccc(NC(=O)Nc2ccc3c(c2)C(=O)N([C@H](C)CO)C[C@@H](C)[C@@H](CN(C)C(=O)Cc2ccccc2)OCCCC[C@H](C)O3)cc1	inactive
Cc1noc(C)c1S(=O)(=O)Nc1ccc2c(c1)CC(=O)N([C@@H](C)CO)C[C@@H](C)[C@H](CN(C)Cc1ccccc1)O2	inactive
COc1ccc(NC(=O)Nc2cccc3c2O[C@H](CN(C)Cc2ccc(C(F)(F)F)cc2)[C@@H](C)CN([C@@H](C)CO)C3=O)cc1	inactive
O=C(N[C@H]1CC[C@H](CCn2cc(C3(O)CCCC3)nn2)O[C@@H]1CO)C1CCOCC1	inactive
C[C@@H]1CN([C@H](C)CO)C(=O)Cc2cc(NC(=O)CCCCCC(=O)Nc3ccccc3N)ccc2O[C@H]1CN(C)Cc1ccc(Cl)c(Cl)c1	inactive
CC(C)NC(=O)N(C)C[C@@H]1Oc2ncc(-c3ccc(C(=O)N(C)C)cc3)cc2C(=O)N([C@H](C)CO)C[C@@H]1C	inactive
CS(=O)(=O)O.OC(CCN1CCCCC1)(c1ccccc1)c1ccccc1	inactive
